Sampled rows, rich in hits. Any-hit rate of the full collection: about 1.2%.
TLR4-MyD88 BLA – inhibitors of human TLR4-MyD88 binding. O00206+Q99836. HeLa CL3-4 TLR4/MyD88 BLA complementation, FRET ratio. inhibition, % at 8.4 µM. 200,000 tested, 0.18% active; in the data active means inhibition above about 25%
GC-A act – GC-A (human) enzyme activation; HEK293 GC-A cells, cGMP TR-FRET, EC30 ANP; 0% at EC30 ANP, 100% saturating ANP; 370,000 tested, 0.14% active; activation, % at 10 µM; AID 1671463; in the data active means activation above about 40%
TLR9-MyD88 inh – TLR9-MyD88 interaction inhibition; CHO BLA complementation TLR9-MyD88, CCF4 FRET ratio; AID 504734; 340,000 tested, 0.21% active; Q9NR96+Q99836; inhibition, % at 4.98 µM;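 active means inhibition above the mean over all tested compounds plus 3 SD, cut at about 21% in these data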
Neddylation inh – inhibitors of human cullin neddylation; P61081+Q13564; 360,000 tested, 0.58% active; TR-FRET cullin neddylation, biochemical; AID 651699; inhibition, % at 25 µM; in the data active means inhibition above about 36%
NPR2 activator – GC-B (human) receptor activation; 370,000 tested, 0.11% active; P20594; activation, % at 10 µM; HEK293-GC-B cells, CNP EC30, cGMP TR-FRET; 0% at EC30 CNP, 100% saturating CNP; AID 1920062;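 active means activation at 10 µM reaching about 35% in either raw or pattern-adjusted values, limit read from the data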
NOD2-RIPK2 inh – NOD2-RIPK2 protein interaction inhibition; O43353; CHO BLA complementation NOD2-RIPK2, CCF4 ratio; inhibition, % at 4.98 µM; 360,000 tested, 0.38% active; AID 624267; in the data active means inhibition above about 21%
Target sequence (O43353 whole entry, looked up): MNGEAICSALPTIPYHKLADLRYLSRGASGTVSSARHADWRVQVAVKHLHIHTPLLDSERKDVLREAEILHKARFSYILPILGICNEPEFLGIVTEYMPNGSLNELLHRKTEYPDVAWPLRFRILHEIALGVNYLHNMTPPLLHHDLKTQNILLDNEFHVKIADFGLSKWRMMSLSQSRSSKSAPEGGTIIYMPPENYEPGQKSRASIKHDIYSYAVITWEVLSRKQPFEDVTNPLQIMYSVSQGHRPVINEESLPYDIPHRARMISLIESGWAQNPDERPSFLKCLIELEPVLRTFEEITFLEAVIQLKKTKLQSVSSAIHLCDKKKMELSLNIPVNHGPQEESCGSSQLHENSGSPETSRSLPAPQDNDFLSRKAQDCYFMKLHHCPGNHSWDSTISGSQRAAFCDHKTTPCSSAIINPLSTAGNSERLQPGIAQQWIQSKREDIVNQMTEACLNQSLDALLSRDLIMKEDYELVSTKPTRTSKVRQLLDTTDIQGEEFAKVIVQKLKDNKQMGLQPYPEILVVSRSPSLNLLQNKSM
Neddyl inh conf – confirmation of human cullin neddylation inhibitors. TR-FRET cullin neddylation biochemical assay. shares compounds with Neddylation inh. 1,800 tested, 13% active. AID 652217. calls only at 25 µM; in the data active means inhibition above about 40%;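 further: neddylation substrate is the cullin 1 ring ligase complex with SKP2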
Of the large screens only hits and unclear results are named; the others gave an inactive call (follow-up assays come after a bar, where shown).

Cc1c(NC(=O)Nc2ccc(Cl)cc2)c(=O)n(-c2ccccc2)n1C	none
O=C1c2ccc(Oc3ccc4c(c3)C(=O)N(CCCCO)C4=O)cc2C(=O)N1CCCCO	none
O=C(NCC(c1cccs1)N1CCOCC1)C1CCN(S(=O)(=O)c2ccccc2C(F)(F)F)CC1 (configuration not stated)	none (no result: TLR4-MyD88 BLA)
CCc1nc2c(OCc3c(C)noc3C)cccn2c1N(C=O)Cc1ccccc1	none (no result: TLR4-MyD88 BLA, TLR9-MyD88 inh)
Fc1cccc(CO/N=C/c2c(-c3ccccc3)nc3ccc(Cl)cn23)c1	none
O=c1c(Cc2ccccc2)c(O)c2cccc3c4c(n1c23)CCCC4	Neddylation inh 39.3 (no result: TLR4-MyD88 BLA) | Neddyl inh conf inactive
COc1ccc(O)c(C(=O)c2cnn(C(=O)c3cccc(N(C)C)c3)c2)c1	Neddylation inh 41.3 (no result: TLR4-MyD88 BLA) | Neddyl inh conf inactive
CC=C1OC(n2cnc3c(N)ncnc32)C(O)C1O (configuration not stated)	Neddylation inh 42 (no result: TLR4-MyD88 BLA, TLR9-MyD88 inh) | Neddyl inh conf inactive
Cc1nn(C)c2nc(-c3cccs3)cc(C(F)(F)F)c12	Neddylation inh 45 | Neddyl inh conf inactive
Cc1nc(N2CCN(C(=O)c3ccco3)CC2)c(C#N)c2c1CCCC2	Neddylation inh 48.2 (no result: TLR4-MyD88 BLA) | Neddyl inh conf inactive
COC1=CC(=O)CC(C)C12Oc1c(Cl)c(OC)cc(OC)c1C2=O (configuration not stated)	none
COc1cc(C2NC(=O)c3ccccc3O2)ccc1OC(C)C (configuration not stated)	none (no result: TLR4-MyD88 BLA)
CCOc1cc(C2NC(=O)c3ccccc3O2)ccc1OC (configuration not stated)	Neddylation inh 44 (no result: TLR4-MyD88 BLA) | Neddyl inh conf inactive
COc1ccc(-c2sc(Nc3cccc4ccccc34)n[n+]2C)c(C)c1C	Neddylation inh 32 (no result: TLR4-MyD88 BLA) | Neddyl inh conf inactive
Cc1cccc2nc(-c3ccccc3)c(-c3ccc(CN4CCC(n5cc(-c6ccccc6)[nH]c5=O)CC4)cc3)nc12	none (no result: TLR4-MyD88 BLA, TLR9-MyD88 inh, Neddylation inh, NOD2-RIPK2 inh)
CCCCCNC(=O)C(c1ccncc1)n1c(=O)c(-c2ccccc2)nc2ccccc21 (configuration not stated)	Neddylation inh 45 (no result: TLR4-MyD88 BLA, TLR9-MyD88 inh) | Neddyl inh conf inactive
COc1ccc(-c2cnc3ccccc3n2)cc1NC(=O)CNC(=O)c1ccccc1	Neddylation inh 38.8 (no result: TLR4-MyD88 BLA) | Neddyl inh conf inactive
N#Cc1c(NC(=O)/C=C/C(=O)O)sc2c1CCN(Cc1ccccc1)C2	none (not shown: TLR4-MyD88 BLA, Neddylation inh)
COc1ccc(C(=O)N(C)Cc2cnn(Cc3ccccc3)c2)cc1S(=O)(=O)N1CCOCC1	none (no result: TLR4-MyD88 BLA)
CCCC1=C(C(=O)OCC)C(/C=C/c2ccccc2)n2ncnc2N1 (configuration not stated)	GC-A act 44.8
COCCCN1C(=O)[C@H](CC(=O)N2CCSCC2)[C@]2(C(=O)OC)CCCCC=C12	none (no result: TLR4-MyD88 BLA, TLR9-MyD88 inh, Neddylation inh, NOD2-RIPK2 inh)
Nc1c(C(=O)N/N=C/c2cccnc2)oc2nc(-c3ccccc3)cc(-c3ccco3)c12	Neddylation inh 37 (no result: TLR4-MyD88 BLA, TLR9-MyD88 inh) | Neddyl inh conf inactive
COC(=O)[C@]12C[C@H](CC(=O)NCC34CC5CC(CC(C5)C3)C4)C(=O)N(CCc3ccc(OC)c(OC)c3)C1=C[C@H](COCc1ccccc1)O[C@@H]2C	none (no result: TLR4-MyD88 BLA, TLR9-MyD88 inh, Neddylation inh, NOD2-RIPK2 inh)
CCCCCCCC(=O)N/N=C(\C)c1ccc(O)cc1O	Neddylation inh 42 | Neddyl inh conf inactive
Cc1cccn2c(=O)c(C(=O)NC3CCCCC3C)c(O)nc12 (configuration not stated)	none (no result: TLR4-MyD88 BLA)
CC(=O)N1c2ccccc2C(=O)NCC1C(=O)NC(C)(C)C (configuration not stated)	none (no result: TLR4-MyD88 BLA, TLR9-MyD88 inh, Neddylation inh, NOD2-RIPK2 inh)
OC[C@@H]1CCCN1Cc1cn(-c2ccccc2)nc1-c1ccc2c(c1)OCO2	Neddylation inh 39.6 | Neddyl inh conf inactive
CCCn1c(=O)[nH]c(=O)c2c1nc(-c1ccc(OC(F)F)c(OC)c1)n2CCOC	Neddylation inh 39 | Neddyl inh conf inactive
Cc1ccc(C)c(N(C(=O)CNC(=O)c2ccco2)C(C(=O)NC2CCCC2)c2ccncc2)c1 (configuration not stated)	none (no result: TLR4-MyD88 BLA)
COC1=CC(=O)C=C(OC)C1=O	NOD2-RIPK2 inh 21.9 (no result: TLR4-MyD88 BLA)
Clc1ccc(-n2nnnc2SCc2c(-c3ccccc3)nc3sccn23)cc1	NPR2 activator 39.0
O=C(c1ccccc1)N(CCO)Cc1cc2cc3c(cc2[nH]c1=O)OCCO3	Neddylation inh 41.8 | Neddyl inh conf inactive
Cc1ccc(-c2cc(C(=O)NCc3ccccn3)c3ccccc3n2)cc1	Neddylation inh 41 | Neddyl inh conf inactive
O=C(NNC1=Nc2ccccc2SC1)c1cccc([N+](=O)[O-])c1	Neddylation inh 43.0 (no result: TLR4-MyD88 BLA, TLR9-MyD88 inh) | Neddyl inh conf inactive
O=C(NCCCCCCNC(=O)c1ccccc1O)c1ccccc1O	none (no result: TLR4-MyD88 BLA)
N#Cc1c(F)cccc1N1CCOCC1	Neddylation inh 42 | Neddyl inh conf inactive
COc1ccc(S[C@]2(C(=O)N3CCOCC3)CC(=O)N(c3ccc(C#N)cc3)[C@@H]2c2ccc(OC)cc2)cc1	none (no result: TLR4-MyD88 BLA, TLR9-MyD88 inh, Neddylation inh, NOD2-RIPK2 inh)
CN(C)CCCNc1ncnc2oc(-c3ccccc3)c(-c3ccccc3)c12	Neddylation inh 42 (no result: TLR4-MyD88 BLA) | Neddyl inh conf inactive
CCNC(=O)COC(=O)c1ccc(-c2nc3ccccc3s2)s1	Neddylation inh 56 | Neddyl inh conf inactive
CCc1c(C(=O)N/N=C/c2ccc(OCc3ccc(F)cc3)c(OC)c2)nnn1-c1nonc1N	Neddylation inh 42.9 (no result: TLR4-MyD88 BLA) | Neddyl inh conf inactive
Nc1[nH]c(C(=O)c2ccccc2)c(-c2ccccc2Br)c1C(=O)c1ccccc1	none (no result: TLR4-MyD88 BLA, TLR9-MyD88 inh)
Cc1ccc(NC2CCCCC2NS(=O)(=O)c2ccccc2)c(C)c1 (configuration not stated)	none (no result: TLR4-MyD88 BLA)
O=C(CCn1nnc2ccccc21)N1CCN(c2ccc(F)cc2)CC1	none (no result: TLR4-MyD88 BLA, TLR9-MyD88 inh, Neddylation inh, NOD2-RIPK2 inh)
N#Cc1ccc(C#Cc2ccc3oc4ccccc4c(=O)c3c2)cc1	none (no result: TLR4-MyD88 BLA)
Cc1cccc(C)c1-n1nnnc1-c1nc2ccccc2[nH]c1=O	none (no result: TLR4-MyD88 BLA, TLR9-MyD88 inh)
COc1cccc(/C=C/C(=O)OCC(=O)c2ccc[nH]2)c1	Neddylation inh 40.2 (no result: TLR4-MyD88 BLA) | Neddyl inh conf inactive
Cc1cc(N2CCN(C)CC2)nc2ccc(NC(=O)CCC(=O)NCc3ccco3)cc12	Neddylation inh 43 | Neddyl inh conf inactive
CC(=O)c1ccc(S(=O)(=O)N(C)CCCC(=O)N(C)Cc2c(F)cccc2Cl)cc1	none (no result: TLR4-MyD88 BLA)
COc1ccccc1C=NNC(=O)C(=O)NN=Cc1ccccc1OC	Neddylation inh 40.4 (no result: TLR4-MyD88 BLA) | Neddyl inh conf inactive
c1coc(CNc2nc(N3CCCCC3)nc3ccccc23)c1	Neddylation inh 38 | Neddyl inh conf inactive
COC(=O)c1nc2cc3c(cc2c(C)c1C(=O)OC)OCO3	Neddylation inh 58 | Neddyl inh conf active
O=C(OCC(=O)c1cccc2ccccc12)c1ccc(CO)cc1	none (no result: TLR4-MyD88 BLA)
Cc1cccc(Cn2c(NC3CCCC3)nc3c2c(=O)[nH]c(=O)n3C)c1	none (no result: TLR4-MyD88 BLA)
CCN(CC)C(=O)CC[C@H]1CC[C@]2(CCCN(S(=O)(=O)C3CCCCC3)C2)O1	none (no result: TLR4-MyD88 BLA, TLR9-MyD88 inh, Neddylation inh, NOD2-RIPK2 inh)

Screens as filed in PubChem BioAssay.
